# In all, about 69,000 compounds went through this assay and about 8,600 (12%) showed an effect of 50% or more. For the sample, strong results were picked, then their nearest neighbours and some compounds at random.
# Test system: Plasmodium berghei
# Experiment: Screen against P. berghei liver stage (PbLuc), transformed with Luciferase, at 10uM
# Type: functional, HepG2
# Conditions: tested at 10 uM
row,SMILES,INHIBITION [%]
1,Cc1nc(C)n(C2CCCN(C(=O)c3cncnc3C)C2)n1 (stereo not drawn),1.563
2,CN1CCO[C@@H]2CN(C(=O)COc3cccc(Cl)c3)C[C@@H]2C1,34.9
3,CNC(=O)[C@@H]1C[C@@H](N)CN1C1CCN(c2ccccc2F)CC1,61
4,CCS(=O)(=O)N1CCC2(CCCN(Cc3cc(OC)ccc3F)C2)C1 (stereo not drawn),-14
5,CCc1nnc2n1CCN(C(=O)c1ccc(-c3ccco3)nc1C)C2,61.3
6,Cn1cnnc1C1CCCN(Cc2nc(Cc3ccccc3)no2)C1 (stereo not drawn),3.13
7,COc1ccc(CCC(=O)Nc2ccc3ncn(C)c(=O)c3c2)cc1,22.3
8,CN(C)C(=O)CN1CCn2cc(Cn3cccn3)nc2C1,38.5
9,c1ccc(N2CCN(Cc3cnc(C4CCCCO4)nc3)CC2)nc1 (stereo not drawn),51.7
10,CC(=O)N(Cc1ncc(C)o1)C1CCN(Cc2cnc(C)s2)C1 (stereo not drawn),14.2
11,COc1cc(OC)c(C2CC(=O)Oc3cc(C)[nH]c(=O)c32)cc1OC (stereo not drawn),4.07
12,Cc1nc(CN2CCC(c3ccnn3CCO)CC2)oc1C,-12.2
13,CN(CC1CCN(CCO)CC1)CC(O)c1ccc(F)cc1 (stereo not drawn),34.1
14,Nc1nc(CCCNC(=O)c2ccc(C3CCCNC3)cc2)cs1 (stereo not drawn),-3.58
15,Cn1cc(C2COC3(CCN(C(=O)Cc4ccccc4)CC3)C2)cn1 (stereo not drawn),48.4
16,CN(Cc1ccc2c(c1)OCO2)C(=O)c1ccc(C2CCCNC2)cc1 (stereo not drawn),-26.5
17,Cn1ncc2c1CCCC2NCc1ccc(Br)s1 (stereo not drawn),35.3
18,NCc1cnc(Nc2ccccc2)nc1,23.1
19,NS(=O)(=O)CCN1CCN(c2cc(F)ccc2F)CC1,-6.51
20,O=C(NCc1cccnc1-n1cncn1)C1CC2(CCNCC2)CN1 (stereo not drawn),20.2
21,CN(CCc1ccccn1)c1cnn(C)c(=O)c1Br,-18.9
22,O=C([C@H]1C[C@H]2OCC[C@H]2N(Cc2ccoc2)C1)N1CCCCO1,88.2

row,SMILES,INHIBITION [%]
1,OC(COCc1ccccc1F)CN1CCC(Cn2cccn2)CC1 (stereo not drawn),46.3
2,CCC(=O)Nc1ccc(C(C)Nc2nc3c(cnn3C)c(=O)[nH]2)cc1 (stereo not drawn),28.7
3,CC(C)c1ncc(Cl)c(C(=O)N2CCN(C3CC3)CC2)n1,40.7
4,CCn1c(C2CCNCC2)nn(CCCc2ccccc2)c1=O,52.1
5,CN1CCC2(CCN(CC3CC3)CC2)C1=O,23.3
6,Cc1cnc(CNC(=O)[C@@]23CCO[C@@H]2CCN(C2CCCC2)C3)cn1,18.6
7,Cc1nn(C)c(C)c1C1CCCN1C(=O)c1ccc(C(N)=O)s1 (stereo not drawn),22.8
8,Cn1cc(-c2cc(C(F)(F)F)nn2CCC#N)cn1,20.1
9,CN(C)c1ccc(CN(CC2CCCO2)C(=O)c2csnn2)cc1 (stereo not drawn),11.8
10,CCc1cc(C(=O)N2CCCC2c2nc(C)c(CC)c(O)n2)on1 (stereo not drawn),-21.4
11,OCC1(O)CCN(Cc2noc(-c3ccccc3)n2)CC1,20.3
12,O=C1CN(C(=O)C2CCC3(CC2)CNC(=O)c2ccccc2O3)CCN1 (stereo not drawn),43.6
13,COCCN1C(=O)C2(CCC(C(=O)Nc3ccc(C)cc3)CC2)N=C1C (stereo not drawn),31.4
14,Cn1cc(N2CCCC(SCc3nc(C4CC4)no3)C2=O)cn1 (stereo not drawn),51.2
15,CCN1CC(CN(C)Cc2nc(-c3ccc(C)o3)oc2C)CC1=O (stereo not drawn),34.2
16,c1ccc(-n2ccc(CN3CCCC(Cn4cncn4)C3)n2)cc1 (stereo not drawn),15.3
17,Cn1ccnc1CN1CCCN(C(=O)c2ccc(Cl)o2)CC1,29.1
18,Cc1cc(-c2ccc(=O)n(C3CCN(C(=O)C4CC4)CC3)n2)c(C)o1,23
19,CN(C)C(=O)c1ccc(NCCNc2ccc3ccccc3n2)nc1,8.13
20,CCNC(=O)CN1CCCC(c2ccc(C(=O)O)cc2)C1 (stereo not drawn),45
21,Cn1cc(CN2CCCC(c3nc(O)cc(-c4cccs4)n3)C2)cn1 (stereo not drawn),-15.1
22,Cc1nnc(CNC(=O)C2CSCCC(=O)N2)o1 (stereo not drawn),-5.22

row,SMILES,INHIBITION [%]
1,Cn1cccc1C(O)CNS(=O)(=O)c1ccccc1F (stereo not drawn),51
2,CSc1ncccc1C(=O)N1CCCC1c1ccc(C(=O)N(C)C)s1 (stereo not drawn),65.2
3,Nc1nc(Nc2ccccc2)cc(N2CCNCC2)n1,12.5
4,Cc1cc(NC(=O)NCCc2ccc(S(N)(=O)=O)cc2)n(C)n1,-193
5,Cc1noc(C2(C)CCCN(C(=O)c3cnn(C)c3)C2)n1 (stereo not drawn),24.4
6,CC(C)NC(=O)N1CCC2(COCc3cnc(-c4cccnc4)nc32)C1 (stereo not drawn),38.1
7,O=C(CC1CN(Cc2ccccc2)CCO1)NC1CCSCC1 (stereo not drawn),35.1
8,O=C(Cn1nc2c(cc1=O)CCCC2)NC(Cc1ccccc1)C(=O)O (stereo not drawn),-30.4
9,c1ccc(C2CN(c3ncnc4[nH]cnc34)CCO2)cc1 (stereo not drawn),-66.9
10,Cc1nc2c(c(=O)[nH]1)CN(Cc1ccc3c(c1)CCCN3C)CC2,30.5
11,O=C(CN1CCc2cncnc2C1)NC(C1CC1)C1CC1,57
12,Cc1ccc(CN2CCN(Cc3nccn3C)[C@H]3CS(=O)(=O)C[C@H]32)o1,24.9
13,COc1ccc(C(=O)N2C[C@@H](C)[C@@](C)(O)C2)cc1N1CCOCC1,-4.92
14,CCCOc1ccc(CCC(=O)Nc2nonc2C)cc1,-11.3
15,CC(=O)N1N=C(c2ccccc2)OC1C(=O)NCCOc1ccccc1 (stereo not drawn),-12.2
16,Cc1cc(CN(C)C2CCN(c3cccc(-c4cscn4)c3)CC2)on1,44.8
17,c1ccc(C2CCN(c3cncc(-n4cccn4)n3)CC2)cc1,85.1
18,O=C(NCCCN1CCOCC1)c1ccn(COc2ccccc2)n1,-8.07
19,CCC(C)(C)c1cc(-c2c(C)nn(CCO)c2C)c(C#N)c(N)n1,-24.6
20,N#Cc1c(CN2CCCC2Cn2cncn2)cn2ccccc12 (stereo not drawn),-36
21,COc1ccc(CN(Cc2cncn2C)CC2CCCO2)cc1OC (stereo not drawn),15.9
22,Cc1nnc(N2C[C@H](OCCCn3cccn3)[C@H]3OCCC[C@H]32)s1,43.9

row,SMILES,INHIBITION [%]
1,CC(=O)N1CCC(n2nccc2-c2cnc(N(C)CCO)nc2)CC1,11.5
2,CC(C)CN1CCc2[nH]cnc2C12CCN(C(=O)c1ccccn1)CC2,55
3,CC(C)CS(=O)(=O)N1CCC2(CN(c3cccc(F)c3)C(=O)CN2C)C1 (stereo not drawn),55.5
4,Cc1nn(CCC(=O)NC2CCS(=O)(=O)C2)c(C)c1Br (stereo not drawn),-8
5,Cc1ccc(CN2Cc3nccn3CC(CN(C)C)C2)s1 (stereo not drawn),64.9
6,Cc1ccc(OCCC(=O)N2CCC(c3nncn3C)CC2)c(C)c1,-17
7,O=C1CCCCN1CCc1nc(-c2cccnn2)no1,52.9
8,Cc1nn(C)c(C)c1CC(=O)NCc1ccnc(N2CCOCC2)c1,-34
9,O=C(NCc1ccccc1)N1CCC(Oc2ncccc2Br)CC1,74.4
10,CCS(=O)(=O)N1CCO[C@H]2[C@H](OCCCn3cccn3)CC[C@@H]21,-0.182
11,CCOc1ccc2cc(C(=O)NCCNc3ccc(C)nn3)[nH]c2c1,-21.9
12,CC(C)CO[C@@H]1CC[C@H]2[C@H]1OCCN2S(=O)(=O)C1CC1,28.3
13,CN(C)[C@@H]1CN(C(=O)Cc2cccs2)[C@@H]2CCCO[C@H]12,24.6
14,COCCN1C(=O)CC(c2cccnc2)C12CCN(C(=O)C1CC1)CC2 (stereo not drawn),24
15,CNC(=O)CN1CCC2(CC1)C[C@@H](O)[C@H](c1ccccc1)NC2=O,44.8
16,Cc1cccc(C(C(=O)NC(C)(C)CN2CCOCC2)N(C)C)c1 (stereo not drawn),-17.8
17,CCN1C[C@H]2C3(CCN(S(C)(=O)=O)CC3)CC[C@@]2(C(=O)N(C)C)C1,44.8
18,Cc1cc(C)c(CNC(=O)N(C)Cc2cccc(C#N)c2)c(=O)[nH]1,-3.7
19,CC(C)c1nccc(N2CCN(CC(=O)N3CCOCC3)CC2)n1,-0.96
20,Fc1ccc(CN2CCOCC3(CCN(Cc4nccs4)C3)C2)cc1 (stereo not drawn),7.24
21,COc1ccccc1C(C)N1CCN(S(C)(=O)=O)CC1 (stereo not drawn),51.1
22,Cc1cccc(OC2CCN(c3nccnc3C#N)CC2)n1,11.4

row,SMILES,INHIBITION [%]
1,Cc1nn(-c2ccccc2)c2c1c(C(F)F)cc(=O)n2CC(=O)O,36.35
2,O=C(NC1CCC1)[C@@H]1CCO[C@@H]2CCN(C3CCCC3)C[C@H]21,-25.2
3,CC(=O)NC1CCCN(c2nc3ccccc3cc2CO)C1 (stereo not drawn),66.5
4,CCN(CC)c1ncnc2c1CCN(C(=O)Cc1ccccn1)CC2,-49.6
5,NC(=O)C1CCN(C(=O)NCCOc2ccc3c(c2)CCC3)CC1,5.45
6,CCC(O)CN1CCN(C(=O)CCc2c(C)noc2Cl)CC1 (stereo not drawn),25.1
7,Cc1nc(C(C)NC(=O)c2cn(CCC3CCCCC3)nn2)n[nH]1 (stereo not drawn),5.75
8,O=C1CCC2(CCN(CC[C@@H](O)c3ccccc3)CC2)CN1CC1CC1,-51.7
9,N#Cc1cc(NC(=O)c2cc[nH]n2)ccc1N1CCC(O)CC1,9.65
10,Cc1nc(-c2ccoc2)n(CC(=O)NCC(C)C)c1C,-8.28
11,COCC(NC1CCN(CC(C)C)CC1)c1ccnn1C (stereo not drawn),-1.49
12,CCN1C(=O)CCCC12CCCN(C(=O)c1cc(C)oc1C)C2 (stereo not drawn),-17.1
13,N#Cc1ccc(F)c(CN(CC(=O)N2CCCC2)CC2CCCO2)c1 (stereo not drawn),-13.5
14,CCc1nn(C)c(Cl)c1CN1CCC(Cc2nncn2C)CC1,-7.25
15,O=S(=O)(c1ccc(Cl)cc1)N1CCN(CCCn2ccnc2)CC1,76.7
16,CN(Cc1cccc(-n2cccn2)c1)Cc1cccs1,-29
17,CCN(C(=O)CN1CCCC1c1ccc(F)cc1)c1ccccc1C (stereo not drawn),-55.1
18,Cc1cnn(CCNCC(O)COc2ccc(F)cc2)c1 (stereo not drawn),54.4
19,CN(Cc1ccc(F)cc1)C(=O)CN1CCOC(Cn2cccn2)C1 (stereo not drawn),-4.16
20,COc1nc2c(cc1C(=O)N1CCCCC1c1ccccn1)CCC2 (stereo not drawn),-34.4

# — ChEMBL document CHEMBL4513216, “Probing the Open Global Health Chemical Diversity Library for Multistage-Active Starting Points for Next-Generation Antimalarials” (ACS Infect Dis, 2020)
